Results published in ChEMBL document CHEMBL2218924, “A broad activity screen in support of a chemogenomic map for kinase signalling research and drug discovery” (Biochem J, 2013).

How the values were obtained:
[1] = target: T1, Serine/threonine-protein kinase TBK1 (Homo sapiens) (UniProt Q9UHD2); conditions: at 10 µM
T1 sequence (whole entry): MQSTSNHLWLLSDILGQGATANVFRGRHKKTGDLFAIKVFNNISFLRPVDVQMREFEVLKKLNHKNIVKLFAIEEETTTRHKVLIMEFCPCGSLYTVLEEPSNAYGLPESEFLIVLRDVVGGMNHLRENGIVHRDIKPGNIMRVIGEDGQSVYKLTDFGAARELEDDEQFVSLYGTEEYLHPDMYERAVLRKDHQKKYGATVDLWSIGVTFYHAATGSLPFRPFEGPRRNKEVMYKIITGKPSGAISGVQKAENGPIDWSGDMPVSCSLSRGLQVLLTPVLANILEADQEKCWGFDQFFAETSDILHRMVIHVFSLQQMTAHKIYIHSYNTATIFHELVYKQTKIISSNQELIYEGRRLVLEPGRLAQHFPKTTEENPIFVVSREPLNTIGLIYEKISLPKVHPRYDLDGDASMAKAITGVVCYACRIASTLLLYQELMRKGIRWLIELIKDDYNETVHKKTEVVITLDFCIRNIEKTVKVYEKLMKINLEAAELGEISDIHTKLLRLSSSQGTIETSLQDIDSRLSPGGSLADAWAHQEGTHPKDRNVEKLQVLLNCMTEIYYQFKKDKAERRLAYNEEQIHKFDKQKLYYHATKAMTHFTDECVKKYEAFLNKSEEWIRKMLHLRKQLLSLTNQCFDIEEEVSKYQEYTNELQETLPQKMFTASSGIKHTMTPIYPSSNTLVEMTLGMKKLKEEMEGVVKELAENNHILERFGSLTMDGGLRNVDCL

[2] = target: T2, TGF-beta receptor type-1 (Homo sapiens) (UniProt P36897); conditions: at 1 µM
T2 sequence (whole entry): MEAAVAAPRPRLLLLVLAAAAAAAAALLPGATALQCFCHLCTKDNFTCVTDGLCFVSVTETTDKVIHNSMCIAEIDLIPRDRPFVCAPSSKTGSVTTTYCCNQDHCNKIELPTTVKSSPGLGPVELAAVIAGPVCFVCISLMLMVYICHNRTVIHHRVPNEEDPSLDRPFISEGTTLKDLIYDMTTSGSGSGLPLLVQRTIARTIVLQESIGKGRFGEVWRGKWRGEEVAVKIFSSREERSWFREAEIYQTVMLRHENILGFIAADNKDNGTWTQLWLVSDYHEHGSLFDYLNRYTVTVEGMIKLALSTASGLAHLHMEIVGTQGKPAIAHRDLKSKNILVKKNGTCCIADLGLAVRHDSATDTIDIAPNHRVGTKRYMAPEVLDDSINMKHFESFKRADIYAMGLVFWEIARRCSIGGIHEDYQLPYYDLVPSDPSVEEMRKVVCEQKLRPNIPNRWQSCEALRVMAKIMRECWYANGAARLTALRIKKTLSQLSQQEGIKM

[3] = target: T2, TGF-beta receptor type-1 (Homo sapiens); conditions: at 10 µM
[4] = target: Insulin-like growth factor 1 receptor (Homo sapiens) (UniProt P08069); conditions: at 1 µM
[5] = target: Insulin-like growth factor 1 receptor (Homo sapiens) (UniProt P08069); conditions: at 10 µM
[6] = target: T3, Inhibitor of nuclear factor kappa-B kinase subunit alpha (Homo sapiens) (UniProt O15111); conditions: at 1 µM
T3 sequence (whole entry): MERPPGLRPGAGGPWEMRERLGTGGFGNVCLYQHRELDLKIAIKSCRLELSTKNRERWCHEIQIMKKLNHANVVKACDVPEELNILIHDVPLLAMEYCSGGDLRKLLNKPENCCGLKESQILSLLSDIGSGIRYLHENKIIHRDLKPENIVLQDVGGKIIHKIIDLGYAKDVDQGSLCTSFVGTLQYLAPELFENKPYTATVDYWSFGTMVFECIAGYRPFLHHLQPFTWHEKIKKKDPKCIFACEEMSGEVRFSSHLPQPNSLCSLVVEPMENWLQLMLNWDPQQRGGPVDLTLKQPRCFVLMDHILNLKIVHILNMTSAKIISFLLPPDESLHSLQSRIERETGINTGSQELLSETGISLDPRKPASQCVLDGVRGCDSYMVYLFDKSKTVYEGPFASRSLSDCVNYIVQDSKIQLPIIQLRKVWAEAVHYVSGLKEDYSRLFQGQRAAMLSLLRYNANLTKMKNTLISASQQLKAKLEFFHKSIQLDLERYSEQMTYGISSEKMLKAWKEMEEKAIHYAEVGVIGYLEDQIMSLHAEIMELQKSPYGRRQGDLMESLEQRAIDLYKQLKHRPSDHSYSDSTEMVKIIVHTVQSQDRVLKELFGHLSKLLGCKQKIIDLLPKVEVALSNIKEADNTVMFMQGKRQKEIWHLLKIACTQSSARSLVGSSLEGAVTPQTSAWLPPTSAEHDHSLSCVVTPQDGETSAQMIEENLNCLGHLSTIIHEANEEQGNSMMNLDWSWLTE

[7] = target: T3, Inhibitor of nuclear factor kappa-B kinase subunit alpha (Homo sapiens); conditions: at 10 µM
[8] = target: T4, Inhibitor of nuclear factor kappa-B kinase subunit beta (Homo sapiens) (UniProt O14920); conditions: at 1 µM
T4 sequence (whole entry): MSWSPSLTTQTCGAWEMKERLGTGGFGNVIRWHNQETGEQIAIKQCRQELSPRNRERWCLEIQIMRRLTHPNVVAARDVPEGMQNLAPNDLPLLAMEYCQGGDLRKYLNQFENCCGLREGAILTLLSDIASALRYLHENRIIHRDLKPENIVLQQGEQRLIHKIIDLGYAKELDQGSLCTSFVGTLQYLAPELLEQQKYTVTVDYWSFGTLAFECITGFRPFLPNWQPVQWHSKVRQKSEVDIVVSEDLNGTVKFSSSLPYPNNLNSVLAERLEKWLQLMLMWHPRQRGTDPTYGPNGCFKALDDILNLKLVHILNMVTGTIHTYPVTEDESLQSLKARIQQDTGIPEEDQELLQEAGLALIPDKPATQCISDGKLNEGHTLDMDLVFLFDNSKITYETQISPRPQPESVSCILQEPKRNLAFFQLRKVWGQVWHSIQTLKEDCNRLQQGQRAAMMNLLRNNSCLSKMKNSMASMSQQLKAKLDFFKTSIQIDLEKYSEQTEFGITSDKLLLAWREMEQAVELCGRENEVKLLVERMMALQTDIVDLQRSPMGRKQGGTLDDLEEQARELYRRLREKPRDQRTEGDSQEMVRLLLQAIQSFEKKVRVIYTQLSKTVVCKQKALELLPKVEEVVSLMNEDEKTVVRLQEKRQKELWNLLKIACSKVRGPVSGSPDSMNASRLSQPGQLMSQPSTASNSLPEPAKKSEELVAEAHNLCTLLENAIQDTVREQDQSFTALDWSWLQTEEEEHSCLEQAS

[9] = target: T4, Inhibitor of nuclear factor kappa-B kinase subunit beta (Homo sapiens); conditions: at 10 µM

Chain of Insulin-like growth factor 1 receptor (Homo sapiens) (P08069 31-736 limits assumed): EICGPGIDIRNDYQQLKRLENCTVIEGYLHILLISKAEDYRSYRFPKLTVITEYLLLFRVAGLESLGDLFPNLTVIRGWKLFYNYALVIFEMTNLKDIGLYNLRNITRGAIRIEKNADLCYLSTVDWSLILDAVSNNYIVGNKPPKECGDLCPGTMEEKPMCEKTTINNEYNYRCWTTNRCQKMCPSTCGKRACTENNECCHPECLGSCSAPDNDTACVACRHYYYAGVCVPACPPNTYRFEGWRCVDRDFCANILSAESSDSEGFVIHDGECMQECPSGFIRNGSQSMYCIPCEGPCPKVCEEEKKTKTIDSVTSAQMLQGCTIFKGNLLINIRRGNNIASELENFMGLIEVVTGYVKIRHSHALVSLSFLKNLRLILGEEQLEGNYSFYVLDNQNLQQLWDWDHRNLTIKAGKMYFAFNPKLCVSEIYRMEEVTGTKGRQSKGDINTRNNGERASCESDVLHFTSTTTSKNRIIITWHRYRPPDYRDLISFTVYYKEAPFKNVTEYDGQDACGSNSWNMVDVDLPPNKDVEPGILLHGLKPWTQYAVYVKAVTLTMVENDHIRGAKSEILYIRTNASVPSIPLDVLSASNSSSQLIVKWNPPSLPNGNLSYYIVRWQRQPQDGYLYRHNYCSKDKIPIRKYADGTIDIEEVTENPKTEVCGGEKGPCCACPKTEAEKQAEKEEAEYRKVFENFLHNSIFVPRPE
Chain of Insulin-like growth factor 1 receptor (Homo sapiens) (P08069 741-1367 limits assumed): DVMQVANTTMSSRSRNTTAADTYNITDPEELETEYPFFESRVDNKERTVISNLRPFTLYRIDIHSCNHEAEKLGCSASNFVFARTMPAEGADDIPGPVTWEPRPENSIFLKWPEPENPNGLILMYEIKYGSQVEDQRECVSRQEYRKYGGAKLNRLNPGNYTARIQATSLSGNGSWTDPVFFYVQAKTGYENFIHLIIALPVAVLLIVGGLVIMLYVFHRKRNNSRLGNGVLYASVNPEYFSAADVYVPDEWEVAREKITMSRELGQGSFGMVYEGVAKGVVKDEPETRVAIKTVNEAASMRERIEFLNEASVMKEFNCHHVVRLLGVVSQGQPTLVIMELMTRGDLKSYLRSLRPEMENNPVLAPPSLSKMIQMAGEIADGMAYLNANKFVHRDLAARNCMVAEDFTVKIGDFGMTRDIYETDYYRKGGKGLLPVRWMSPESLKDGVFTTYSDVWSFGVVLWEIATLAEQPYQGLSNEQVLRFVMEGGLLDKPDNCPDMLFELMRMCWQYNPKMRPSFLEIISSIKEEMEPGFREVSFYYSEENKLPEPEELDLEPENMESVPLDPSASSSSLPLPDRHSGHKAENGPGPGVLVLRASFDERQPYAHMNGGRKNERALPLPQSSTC

## CCCCc1c(-c2ccc(OC)cc2)[nH]c2nccnc12
[1]
  residual activity: 59%
[2]
  residual activity: 84%
[3]
  residual activity: 73%
[4]
  residual activity: 61%
[5]
  residual activity: 51%
[6]
  residual activity: 87%
[7]
  residual activity: 87%
[8]
  residual activity: 109%
[9]
  residual activity: 101%
